High-throughput results: PubChem, The Scripps Research Institute Molecular Screening Center
This is a sample that favours compounds with a hit; in the whole collection about 4.8% have one here.
DAX1 inh-1: inhibitors of human orphan nuclear receptor DAX1 (NR0B1). P51843. HEK293 Gal4-DAX1 luciferase reporter, luminescence. inhibition, % at 6.75 µM. 340,000 compounds, 0.99% hits. AID 504766;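 active = inhibition above the mean over all tested compounds plus 3 SD, cut at about 4.2% in these data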;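 also: 0% = DAX1-transfected cells with DMSO and 100% = empty-vector control cells with DMSO; inhibition shows as a rise in luminescence from relieved DAX1 repression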
ssDAF-12 act: S. stercoralis DAF-12 activation, primary screen; HEK293 ssDAF-12/GRIP1 lit1-tk-luc reporter, luminescence; % of 3 µM dafachronic acid response; activation, % at 6.8 µM; 370,000 compounds, 1% hits; AID 652126;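 active = activation above the mean over all tested compounds plus 3 SD, cut at about 0.9% in these data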;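 also: 0% = DMSO-only wells and 100% = 3 µM delta7-dafachronic acid wells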
DAX1 inh-2: inhibitors of DAX1 repression of SF-1 activated StAR promoter | HEK293T StAR-luciferase reporter, SF-1/DAX-1 repression relief | inhibition, % at 6.8 µM | 370,000 compounds, 1.1% hits | AID 652010;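 active = inhibition above the mean over all tested compounds plus 3 SD, cut at about 3.6% in these data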;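 also: 0% = DAX-1 cells with DMSO and 100% = cells lacking DAX-1 with DMSO; higher inhibition means more luminescence from relief of DAX-1 repression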
SMARCA2 act: activators of SMARCA2 function; MG213 cells, MMTV-luciferase reporter, dexamethasone, overnight; activation, % at 9.1 µM; 370,000 compounds, 1% hits; in the data active = activation above about 7.8%;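 also: 0% = vehicle wells and 100% = reference activator wells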
hcDAF-12 act: H. contortus DAF-12 activation, primary screen; HEK293 hcDAF-12 lit1-tk-luc reporter, luminescence; 0% DMSO, 100% Δ7-dafachronic acid; activation, % at 6.8 µM; 370,000 compounds, 1.4% hits; AID 652067;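 active = activation above the mean of all tested compounds plus 3 SD, cut at about 5.5% in these data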;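 also: 100% = response to 3 µM Δ7-dafachronic acid high control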
hgDAF12 agonist: hgDAF-12 agonism, primary luciferase screen; activation, % at 6.8 µM; 370,000 compounds, 1.8% hits; AID 687014; HEK293 GAL4-hgDAF12 UAS-luciferase reporter, agonist luminescence; normalized to butyrate control;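 active = activation above a cutoff set at the mean of all screened compounds plus 3 SD, cut at about 10% in these data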;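 also: 0% = DMSO wells and 100% = sodium butyrate wells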
DAX1 inh confirm: NR0B1 (human) inhibition, confirmation; shares compounds with DAX1 inh-2; 2,400 compounds, 87% hits; inhibition, % at 6.8 µM; HEK293T StAR-promoter luciferase reporter, SF-1/DAX-1 repression;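 active = inhibition above the average of every tested compound plus 3 SD, cut at about 3.8% in these data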;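 also: 0% = DAX-1 cells with DMSO and 100% = no DAX-1 control cells with DMSO; active compounds raise luminescence by relieving repression of the StAR reporter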
Target sequence (P51843 whole entry, looked up): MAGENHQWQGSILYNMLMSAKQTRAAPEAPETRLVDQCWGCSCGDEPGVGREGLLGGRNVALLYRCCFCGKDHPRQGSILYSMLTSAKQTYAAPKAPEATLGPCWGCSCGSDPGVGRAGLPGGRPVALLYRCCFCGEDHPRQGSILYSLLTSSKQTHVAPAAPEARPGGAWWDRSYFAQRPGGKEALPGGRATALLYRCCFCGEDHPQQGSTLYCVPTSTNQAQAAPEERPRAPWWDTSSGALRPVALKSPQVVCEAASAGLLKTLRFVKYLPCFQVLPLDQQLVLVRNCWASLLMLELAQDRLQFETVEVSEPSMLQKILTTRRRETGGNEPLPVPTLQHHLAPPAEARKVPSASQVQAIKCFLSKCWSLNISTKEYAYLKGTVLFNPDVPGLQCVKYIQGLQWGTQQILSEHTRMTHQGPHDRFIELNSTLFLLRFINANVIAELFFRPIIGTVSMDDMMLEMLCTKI
SF1 mutant ctr: counter-screen for DAX1 inhibitors: nonselective inhibitors with SF-1 AF2 mutant; shares compounds with DAX1 inh-2; HEK293 StAR-luciferase, luminescence; inhibition, % at 6.8 µM; 2,400 compounds, 78% hits; AID 652136;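 active = inhibition above the mean of all tested compounds plus 3 SD, cut at about 3% in these data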;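 also: 0% = DAX-1 transfected cells with DMSO and 100% = cells without DAX-1 with DMSO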
Starred values were filed as active, the others as inactive.

Results for CCCN1CCC(=O)N(CCOc2ccccc2)CC1 ?
DAX1 inh-1: 0; ssDAF-12 act: -1; DAX1 inh-2: 0; SMARCA2 act: 3; hcDAF-12 act: -1; hgDAF12 agonist: 2

What do the screens show for `Cn1ccnc1SCC(=O)Nc1ccc2ccccc2c1`?
DAX1 inh-1: 0; ssDAF-12 act: 1.2*; DAX1 inh-2: 5.7*; SMARCA2 act: 5; hcDAF-12 act: 5; hgDAF12 agonist: 9; DAX1 inh confirm: 10*; SF1 mutant ctr: 6.3*

How did COc1ccc(NC(=O)c2cc(-c3cccc(OC)c3)on2)cc1 do in these assays?
DAX1 inh-1: 0; ssDAF-12 act: 0; DAX1 inh-2: 0; SMARCA2 act: -1; hcDAF-12 act: 0; hgDAF12 agonist: -2

What do the screens show for `COc1cccc(NCc2nnc(SCC(=O)N(C)C3CCS(=O)(=O)C3)n2C2CCCCC2)c1` (centres undefined)?
DAX1 inh-1: 1; ssDAF-12 act: -1; DAX1 inh-2: 2; SMARCA2 act: 0; hcDAF-12 act: -1; hgDAF12 agonist: -1

Results for COCCNC(=O)CS(=O)Cc1nc(-c2ccccc2C)oc1C (centres undefined) ?
DAX1 inh-1: 1; ssDAF-12 act: 0; DAX1 inh-2: 1; SMARCA2 act: -1; hcDAF-12 act: -1; hgDAF12 agonist: 5

Results for O=C(CCCN1C(=O)S/C(=C/C=C/c2ccccc2)C1=O)Nc1ccc(C(=O)O)cc1 ?
DAX1 inh-1: 1; ssDAF-12 act: -1; DAX1 inh-2: 5.3*; SMARCA2 act: 2; hcDAF-12 act: 3; hgDAF12 agonist: 0; DAX1 inh confirm: 5.2*; SF1 mutant ctr: 3.8*

Results for ClCCn1cnc2c(SCc3ccccc3Cl)ncnc21 ?
DAX1 inh-1: -4; ssDAF-12 act: -1; DAX1 inh-2: -3; SMARCA2 act: 6; hcDAF-12 act: -1; hgDAF12 agonist: -2

What do the screens show for `COC(=O)c1sccc1NC(=O)Nc1ccc(C)cc1`?
DAX1 inh-1: 2; ssDAF-12 act: 1.4*; DAX1 inh-2: 8.5*; SMARCA2 act: 5; hcDAF-12 act: 5.9*; hgDAF12 agonist: 13*; DAX1 inh confirm: 4.6*; SF1 mutant ctr: 2

What do the screens show for `Cc1ccccc1CNC(=O)c1csc([C@H]2C[C@H](O)[C@@H](CO)O2)n1`?
ssDAF-12 act: -1; DAX1 inh-2: -1; SMARCA2 act: -2; hcDAF-12 act: 0; hgDAF12 agonist: 0

What do the screens show for `O=C(NCCc1ccccn1)c1ccc(OC2CCN(CCc3ccccc3)CC2)cc1`?
DAX1 inh-1: 1; ssDAF-12 act: 0; DAX1 inh-2: 5.8*; SMARCA2 act: 6; hcDAF-12 act: 3; hgDAF12 agonist: 12*; DAX1 inh confirm: 9.1*; SF1 mutant ctr: 4.1*

Results for CCOc1ccc(Oc2cc(NC(=O)c3ccco3)cc([N+](=O)[O-])c2)cc1 ?
DAX1 inh-1: -1; ssDAF-12 act: -2; DAX1 inh-2: -2; SMARCA2 act: -4; hcDAF-12 act: -2; hgDAF12 agonist: 1

Results for COC(=O)c1cc(=O)nc(NN=Cc2ccccc2O)s1 ?
ssDAF-12 act: -1; DAX1 inh-2: 1; SMARCA2 act: -4; hcDAF-12 act: 0; hgDAF12 agonist: 1

How did Cc1ccc(CNC(=O)Cc2noc3ccccc23)cc1 do in these assays?
DAX1 inh-1: 0; ssDAF-12 act: 0; DAX1 inh-2: 9.5*; SMARCA2 act: 2; hcDAF-12 act: 3; hgDAF12 agonist: 11*; DAX1 inh confirm: 8.2*; SF1 mutant ctr: 4.8*

What do the screens show for `CN(C)S(=O)(=O)c1ccc(C(=O)NCC(=O)N/N=C/c2ccccc2Cl)cc1`?
DAX1 inh-1: -1; ssDAF-12 act: -2; DAX1 inh-2: -1; SMARCA2 act: -3; hcDAF-12 act: -2; hgDAF12 agonist: -1
